Test results from PMC11006913.

Experiments:
NKX2-5 [1] = molecular target: NKX2-5 (Homo sapiens, UniProt P52952 125-210, R139K); test: PBM; 200 nM protein, PBS; conditions: dsDNA, one strand shown
NKX2-5 [2] = molecular target: NKX2-5 (Homo sapiens, UniProt P52952 125-210); test: PBM; 200 nM protein, PBS; conditions: dsDNA, one strand shown
Sequence of NKX2-5 (Homo sapiens, UniProt P52952 125-210) (P52952 125-210): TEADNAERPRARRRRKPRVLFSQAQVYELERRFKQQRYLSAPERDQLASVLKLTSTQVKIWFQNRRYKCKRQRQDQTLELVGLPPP

Sequence of NKX2-5 (Homo sapiens, UniProt P52952 125-210, R139K) (P52952 125-210 R139K): as the sequence (P52952 125-210) above, with R15K counted along it

| Sequence | binding signal (NKX2-5 [1]) | binding signal (NKX2-5 [2]) |
| --- | --- | --- |
| CGCGCAGC | 8.7 upbm affinity estimate (log intensity, higher = more binding, comparable within an allelic series) | 8.72 upbm affinity estimate (log intensity, higher = more binding, comparable within an allelic series) |
| GCTGCGAC | 8.9 upbm affinity estimate (log intensity, higher = more binding, comparable within an allelic series) | 8.94 upbm affinity estimate (log intensity, higher = more binding, comparable within an allelic series) |
| GGCTATTA | 10.7 upbm affinity estimate (log intensity, higher = more binding, comparable within an allelic series) | 10.6 upbm affinity estimate (log intensity, higher = more binding, comparable within an allelic series) |
| CTGATCAG | 8.97 upbm affinity estimate (log intensity, higher = more binding, comparable within an allelic series) | 8.87 upbm affinity estimate (log intensity, higher = more binding, comparable within an allelic series) |
| CTCTTATC | 11.5 upbm affinity estimate (log intensity, higher = more binding, comparable within an allelic series) | 11.4 upbm affinity estimate (log intensity, higher = more binding, comparable within an allelic series) |
| AACGGTGG | 9.06 upbm affinity estimate (log intensity, higher = more binding, comparable within an allelic series) | 8.98 upbm affinity estimate (log intensity, higher = more binding, comparable within an allelic series) |
| CCCGTAGC | 8.54 upbm affinity estimate (log intensity, higher = more binding, comparable within an allelic series) | 8.55 upbm affinity estimate (log intensity, higher = more binding, comparable within an allelic series) |
| ACCGGAGC | 8.8 upbm affinity estimate (log intensity, higher = more binding, comparable within an allelic series) | 8.81 upbm affinity estimate (log intensity, higher = more binding, comparable within an allelic series) |
| CTCATAAG | 10.8 upbm affinity estimate (log intensity, higher = more binding, comparable within an allelic series) | 10.9 upbm affinity estimate (log intensity, higher = more binding, comparable within an allelic series) |
| GATGAGTA | 11 upbm affinity estimate (log intensity, higher = more binding, comparable within an allelic series) | 10.9 upbm affinity estimate (log intensity, higher = more binding, comparable within an allelic series) |
| ATACTCCA | 10.6 upbm affinity estimate (log intensity, higher = more binding, comparable within an allelic series) | 10.4 upbm affinity estimate (log intensity, higher = more binding, comparable within an allelic series) |
| CACAGCCC | 9.06 upbm affinity estimate (log intensity, higher = more binding, comparable within an allelic series) | 9.02 upbm affinity estimate (log intensity, higher = more binding, comparable within an allelic series) |
| ACGTCCCG | 8.76 upbm affinity estimate (log intensity, higher = more binding, comparable within an allelic series) | 8.79 upbm affinity estimate (log intensity, higher = more binding, comparable within an allelic series) |
| TCACTCGA | 10.9 upbm affinity estimate (log intensity, higher = more binding, comparable within an allelic series) | 10.9 upbm affinity estimate (log intensity, higher = more binding, comparable within an allelic series) |
| AGACCGCG | 8.9 upbm affinity estimate (log intensity, higher = more binding, comparable within an allelic series) | 8.83 upbm affinity estimate (log intensity, higher = more binding, comparable within an allelic series) |
